An excerpt weighted towards active compounds, which were near 4.5% of everything screened.
HEK293 cAMP ctrl: parental HEK293 cAMP activation (counter-screen) | parental HEK293 CNG cAMP sensor, membrane potential fluorescence | Potency, µM (series often up to 57.1 µM), for the others: at the top dose activation, most hits filed as activators | 2.5% of 73,000 active | AID 938; note: % of control where 0% means no effect; nearly all actives have a fitted effect of over 55% in size
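Parental HEK 293 cells stably expressing a modified CNG channel (no TSHR) report cAMP rise as membrane depolarization. Membrane potential dye with 100 uM RO 20-1724 was loaded for 60 min at room temperature, then compound added for 30 min; fluorescence read at 590 nm.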
TSHR agonist: agonists of human thyroid stimulating hormone receptor; P16473; HEK293-CNG-TSHR cells (CNG channel as cAMP sensor), membrane potential dye, cAMP; Potency, µM (series often up to 57.1 µM), for the others: at the top dose activation, actives largely listed as activators; 0.48% of 73,000 active; active = well fitted activation curve with a large enough effect in the main read-out, with a control signal flat, not every such curve was filed as active; inconclusive = small, poorly fitted or top-dose-only effect, or a change in a side signal; inactive = no such curve, though single readings can be large or run the other way; % of control where 0% means no effect;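 note: the control signal comes from parental cells without the receptor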
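HEK 293 cells stably expressing TSHR and a cAMP-gated CNG channel; parental CNG-only cells as counterscreen. Cells preloaded 60 min with membrane potential dye plus 100 uM RO 20-1724, then compound 30 min; fluorescence read at 590 nm.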
Caspase-7 inhib: caspase-7 (human) inhibition, allosteric or competitive; 0.02% of 75,000 active; recombinant caspase-7, Ac-DEVD-AFC fluorescence rate; Potency, µM (doses to about 57.5 µM), for inactives: top-dose activity change, negative = inhibition, usual class: inhibitors; active = well fitted inhibition curve with a large enough effect in the main read-out, with a control signal flat, not every such curve was filed as active; inconclusive = small, poorly fitted or top-dose-only effect, or a change in a side signal; note: % of control where 0% means no effect
GBA activity: modulators of human glucocerebrosidase; P04062; 1.1% of 48,000 active; AID 360; purified enzyme, resorufin glucoside fluorescence (screen aimed at inhibitors), 20 min; Potency, µM; in the data active = potency below about 15 µM; inconclusive = mostly about 16 µM to 33 µM;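 note: the screen sought inhibitors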
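Normal human glucocerebrosidase (0.2 nM final) was assayed with resorufin β-D-glucopyranoside (30 uM final) in 50mM citric acid/KH2PO4, 10mM sodium taurocholate, 0.01% tween-20, pH 5.9. Compounds were titrated; fluorescence (Ex 548, Em 600) read after 20 min at RT.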
Caspase-1 inhib: caspase-1 (human) inhibition, allosteric or competitive | AID 900 | P29466 | 0.03% of 75,000 active | Potency, µM (doses to about 57.5 µM), without a hit: top-dose activity change, negative = inhibition, usual class: inhibitors | Caspase-1 enzyme, Ac-WEHD-AFC fluorogenic rate;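 note: plate controls were vehicle for no effect and no substrate for full effect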
ERK AVP block: blocks ERK signaling stimulated by vasopressin | HEK293-V1b, vasopressin-stimulated pERK AlphaScreen | Potency, µM (titrated, usually from 57.5 µM), without a hit: at the top dose activity, negative = inhibition, most hits filed as inhibitors | 0.99% of 72,000 active; note: % is set by controls: 0 for no effect and ±100 for the full control effect; nearly all actives have a fitted effect of over 55% in size
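HEK293 cells stably expressing V1b receptor, seeded overnight in 1% FBS, were treated with compounds for 30 min at 37C, then stimulated 5 min with 25 nM vasopressin; phospho-ERK read by AlphaScreen SureFire after lysis.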
Starred values were filed as active, the others as inactive; i = inactive; u = inconclusive; x = not tested or not shown; [ ] = another dose, or the depositor's remark. Unless noted, calls come from the whole dose curve; as a rule, active = well fitted curve in the direction sought with a large enough effect; inconclusive = small, poorly fitted or top-dose-only effect, or another doubt; inactive = no such curve, though single readings can be large; an effect the other way counts as inactive or inconclusive. Potency is the fitted concentration of half-maximal effect.

SMILES | HEK293 cAMP ctrl | TSHR agonist | Caspase-7 inhib | GBA activity | Caspase-1 inhib | ERK AVP block
CCOC(=O)c1c(NC(=O)CN(CC)CC)sc2c1CCN(C(=O)OCC)C2 | u | u | -6.0% | x | -3.7% | x
Cc1cc(C(=O)CSc2nnc(-c3ccco3)o2)c(C)n1-c1ccc2c(c1)OCCO2 | 15.8µM* | u | -2.0% | >76.9 | -2.7% | 6.0%
CCCCn1nnc(NC(=O)c2sc3cc(Cl)ccc3c2Cl)n1 | 25.1µM* | u | -3.5% | >76.9 | -2.0% | -15.3%
COCCNS(=O)(=O)c1ccc(OCC(=O)OC)c(Cl)c1 | 9.8% | 20µM* | 1.7% | >76.9 | 0.7% | -5.7%
O=C1c2ccccc2C(Nc2ccc(F)c(Cl)c2)N1c1ccccn1 (stereo not given) | 13.1% | 20µM* | -0.6% | x | -2.7% | -22.5%
CN1C2CC(OC(=O)C(CO)c3ccccc3)C[C@@H]1[C@H]1OC21 (stereo not given in full) | x | x | 0.7% | x | 2.1% | 4.6%
CN(C)C1CCN(C(=O)c2ccc(-n3c(=O)c(=O)[nH]c4ccccc43)cc2)C1 (stereo not given) | -10.8% | -4.7% | -1.5% | x | -4.2% | x
Cc1noc(C)c1-c1cc(Nc2ccccc2)ncn1 | 12.0% | 8.5% | -1.5% | x | -2.0% | u
CCOC(=O)Cn1c(-c2nonc2NC(=O)c2ccccc2F)nc2ccccc21 | 11.3% | 1.3% | -1.1% | x | -3.0% | 24.7%
Cn1cc(/C=N/n2cnc3sc4c(c3c2=O)CCCC4)c2ccccc21 | 26.7% | 17.4% | -2.7% | 11.7* | -2.3% | -7.1%
O=C(CN1CCN(c2ccccc2F)CC1)Nc1ccccc1F | u | u | 1.2% | >76.9 | -0.1% | 28.3%
COc1cccc(OC)c1C(=O)Nc1ccc(N2CCN(S(C)(=O)=O)CC2)cc1 | 23.9% | x | 6.2% | >76.9 | -0.1% | -3.9%
CCOC(=O)c1nnn(-c2nonc2N)c1COc1ccccc1 | 12.6µM* | u | -3.1% | x | -2.7% | -3.4%
CCn1c(-c2c[nH]c3ccccc23)n[nH]c1=S | -5.8% | 0.4% | -0.6% | 10.8* | -5.5% | u
O=C(Nc1ccc(N2CCN(C(=O)c3ccco3)CC2)c(Cl)c1)c1cc2ccccc2o1 | 16.9% | 23.7% | -6.9% | u | -6.5% | 7.94µM*
O=C1[C@H]2O[C@@H]2[C@@H](O)[C@H]2[C@H]1CCn1c(=O)n(Cc3cc4c(cc3Cl)OCO4)c(=O)n12 | 1.8%[11.4 µM] | -0.3%[11.4 µM] | -6.9%[11.5 µM] | x | 0.4%[11.5 µM] | 32.0%[11.5 µM]
Cc1ccc(OCc2nnc(SCC(=O)c3ccccc3)n2Cc2ccco2)cc1 | u | u | -4.0% | >76.9 | -4.8% | -29.9%
COC(=O)c1ccccc1NC(=O)c1ccc(F)cc1 | u | u | 1.2% | x | -2.8% | 11.6%
O=C1c2ccccc2C(Nc2ccc3c(c2)OCCO3)N1c1ccccn1 (stereo not given) | 26.2% | 19.0% | -2.5% | x | -1.7% | -1.7%
CN(Cc1ccco1)c1nc(-c2ccccc2Cl)nc2ccccc12 | 23.4% | 18.4% | -3.3% | x | 2.5% | 13.2%
N[C@@H](C(=O)O)[C@@H]1C[C@H]1C(=O)O | 6.4% | 6.5% | x | x | x | x
CC1CCCC(NC(=O)c2ccc3c(=O)n(CC4CCCO4)c(=O)[nH]c3c2)C1C (stereo not given) | 3.5% | -1.0% | 1.8% | 1.6* | 0.6% | -3.6%
N#CC(=NCCO)C1=C(O)c2ccccc2C1=O | 0.4%[11.4 µM] | -8.1%[11.4 µM] | -1.6%[11.5 µM] | x | 2.6%[11.5 µM] | 19.1%[11.5 µM]
Cc1ccc(S(=O)(=O)N(CC(=O)O)c2cccc(Cl)c2)cc1 | 13.9% | 18.2% | 0.3% | x | -2.7% | x
CCN(CC)S(=O)(=O)c1ccc(N2CCCC2)c(C(=O)OCC(=O)/C(C#N)=C(\C)N)c1 | 14.8% | 25.1µM* | -13.0% | >76.9 | -4.3% | -19.6%
SMILES | HEK293 cAMP ctrl | TSHR agonist | Caspase-7 inhib | GBA activity | Caspase-1 inhib | ERK AVP block
N#Cc1sc2nc(-c3ccccc3)cc(-c3ccco3)c2c1N | -2.4% | 4.2% | 25.1µM* | >76.9 | x | -24.2%
CC#CCOCC/C=C1/c2ccccc2C(OC)C1C (stereo not given) | 10.6%[11.4 µM] | 1.3%[11.4 µM] | 0.5%[11.5 µM] | x | -1.1%[11.5 µM] | 0.8%[11.5 µM]
Cc1cc(C)nc(N2CCN(c3nnnn3-c3ccccc3)CC2)n1 | u | u | -0.3%[0.00368 µM] | x | -1.2% | 11.3%
COC(=O)c1ccc(Cl)c(NC(=O)CN2CCOCC2)c1 | 6.5% | -4.2% | -0.4% | >76.9 | 1.0% | 4.6%
CCC(=O)N1CCN(c2ccc(NC(=O)c3cc4ccccc4o3)cc2Cl)CC1 | u | u | -6.4% | 3.23* | -5.8% | 31.6µM*
Cc1ccc(-c2noc(COc3ccccc3C)n2)cc1 | 25.1µM* | u | 0.2% | x | 0.8% | 86.2%
CCCn1nnc(NC(=O)c2ccc(Cl)cc2Cl)n1 | 1.6% | -2.2% | -0.2% | >76.9 | 1.7% | 4.0%
O=C(CSc1nc2ccccc2c(=O)n1Cc1ccc(C(=O)NC2CC2)cc1)NCc1ccco1 | 19.7% | 22.7% | -4.0% | >76.9 | -1.3% | -18.2%
Cc1[nH]n2c(=O)c3c(nc2c1-c1ccc(Cl)cc1)CCC3 | 14.5% | 1.0% | -0.9% | 11.7* | -0.3% | 1.1%
CCC1Oc2ccc(C)cc2N(CC(=O)NCc2cccc(OC)c2)C1=O (stereo not given) | 12.6µM* | u | -0.3% | >76.9 | -0.7% | 4.7%
COC(=O)[C@@]1(Cc2ccccc2)[C@H]2c3cc(C(=O)N4CCCC4)n(Cc4ccc(C(F)(F)F)nc4)c3C[C@H]2CN1C(=O)c1ccccc1 | 1.58µM* | u | -5.3% | x | -4.1% | 2.2%
CC(c1ccco1)N(C(=O)COc1ccc(Cl)cc1Cl)c1ccccn1 (stereo not given) | 25.1µM* | u | -3.7% | >76.9 | -2.2% | 5.0%
COC(=O)c1cc2c(cc1Cl)SC(=NCCCN1CCOCC1)NS2(=O)=O | 0.5% | -6.6% | 5.5% | 8.27* | -0.7% | 0.3%
Clc1ccc(OCc2nc(-c3ccncc3)no2)c(Cl)c1 | 25.1µM* | u | -6.6% | >76.9 | -4.9% | u
Cc1nc2cnc(Oc3cccc(Cl)c3)nc2n(CCc2ccccc2)c1=O | 3.16µM* | u | -3.9% | x | -1.1% | 17.3%
O=C(O)[C@@H]1CCCNC1 | 7.7%[25.6 µM] | 14.5%[25.6 µM] | 1.3%[25.7 µM] | x | 3.7%[25.7 µM] | -2.0%[25.7 µM]
CN(C)CCn1c(C(=O)Nc2ccccc2)cc2ccccc21 | 2µM* | u | 2.5% | >76.9 | -0.3% | 8.6%
Cc1onc(-c2ccccc2Cl)c1C(=O)Nc1ccc(OCC(=O)N2CCOCC2)cc1 | 3.98µM* | u | -1.0% | x | -3.4% | -22.3%
Cc1ccc(Cn2c(=N)n(CC(O)c3ccco3)c3ccccc32)cc1 (stereo not given) | 13.7% | 11.0% | -0.6% | 10.2* | -0.9% | 6.5%

Bioassay records (PubChem BioAssay)
